In the library only some 3.2% were active in any assay of this set; here they are far more common.
bovine MsrA act: bovine methionine sulfoxide reductase A activation | purified bovine MsrA, absorbance read-out | activation, % at 10.6 µM | 360,000 tested, 0.3% active | AID 602163; in the data active = activation above about 7.5%
MsrA inhibitor: inhibits bovine methionine sulfoxide reductase A. purified bovine MsrA, absorbance read-out. inhibition, % at 15.5 µM. 360,000 tested, 0.75% active. AID 651718; in the data active = inhibition above about 4.5%
rCAG RNA binder: r(CAG) repeat RNA binding; inhibition, % at 3 µM; AID 651821; TO-PRO-1 dye displacement fluorescence; 370,000 tested, 1.3% active;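 active = inhibition above the plate cutoff, the mean of all test compounds on that plate plus 3 SD, cut at about 35% in these data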;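 note: higher means more dye released from RNA so lower well fluorescence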
PG9 binder: PG9 antibody binding by small molecule; TR-FRET gp120-PG9 antibody binding; inhibition, % at 6.7 µM; 360,000 tested, 0.43% active; AID 624416; in the data active = inhibition above about 8.5%
sPLA2-III inh: Inhibits HGIII-sPLA2 liposome hydrolysis, primary screen. 370,000 tested, 0.56% active. inhibition, % at 12.2 µM. Q9NZ20. QFRET BODIPY PC-A2 liposome hydrolysis, fluorescence;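 active = inhibition above mean plus 3 SD of compounds lying within the high and low control bounds, cut at about 19% in these data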
Target sequence (Q9NZ20 whole entry, looked up): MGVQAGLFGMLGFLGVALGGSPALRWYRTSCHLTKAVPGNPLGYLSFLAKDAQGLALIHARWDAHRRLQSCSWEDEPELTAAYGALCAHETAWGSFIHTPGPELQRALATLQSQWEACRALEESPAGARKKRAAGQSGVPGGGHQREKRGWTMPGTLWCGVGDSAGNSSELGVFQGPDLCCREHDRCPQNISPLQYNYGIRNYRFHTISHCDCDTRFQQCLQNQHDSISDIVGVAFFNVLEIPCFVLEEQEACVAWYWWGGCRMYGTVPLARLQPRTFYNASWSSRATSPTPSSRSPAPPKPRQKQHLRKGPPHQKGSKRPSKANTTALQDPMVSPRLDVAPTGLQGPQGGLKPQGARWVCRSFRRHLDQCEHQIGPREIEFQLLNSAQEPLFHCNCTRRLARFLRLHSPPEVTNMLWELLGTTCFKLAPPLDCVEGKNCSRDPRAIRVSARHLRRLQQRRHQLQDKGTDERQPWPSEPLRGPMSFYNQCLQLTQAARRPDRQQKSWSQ
rCAG binder conf: r(CAG) RNA repeat binding, confirmation; shares compounds with rCAG RNA binder; TO-PRO-1 dye displacement fluorescence; inhibition, % at 3 µM; 4,300 tested, 70% active; AID 652065;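 active = inhibition above a per-plate cutoff, the mean inhibition of sample wells plus 3 SD, cut at about 35% in these data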;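 note: loss of TO-PRO-1 fluorescence as compound displaces dye from 1x1 AA loop RNA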
dCAG dye counter: counter-screen for rCAG RNA binders: DNA CAG dye complex inhibitors | 4,300 tested, 94% active | shares compounds with rCAG RNA binder | d(CAG) DNA oligo TO-PRO-1 dye displacement, fluorescence | inhibition, % at 3 µM | AID 652068;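 active = inhibition above its plate's cutoff, the mean test-well inhibition plus 3 SD, cut at about 4.8% in these data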;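 note: hits displace the dye from DNA and so lower well fluorescence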
Of the large screens only hits and unclear results are named; the others gave an inactive call (follow-up assays come after a bar, where shown).

O=C(O)c1cccc(NC(=O)c2ccc(Cl)c(S(=O)(=O)N3CCCCCC3)c2)c1	rCAG RNA binder 34.6 | rCAG binder conf inactive | dCAG dye counter 5.4
CCOC(=O)C1=C(C)N=c2s/c(=C\c3ccc(O)c([N+](=O)[O-])c3)c(=O)n2C1c1ccccc1OC (stereo not given)	rCAG RNA binder 52 | rCAG binder conf 88 | dCAG dye counter 64
CCOC(=O)[C@@]12CCCC3=C1N(CCC3)C(=O)[C@H]2CC(=O)NCCC(C)C	none (no result: bovine MsrA act, MsrA inhibitor, PG9 binder)
CC(=O)c1ccc(OCc2c(-c3ccccc3)nnn2CC(=O)NS(=O)(=O)c2ccc(C)cc2)cc1	rCAG RNA binder 48 | rCAG binder conf 60 | dCAG dye counter 15
C(=N\Nc1nc(-c2ccccc2)cs1)/c1ccncc1	none
O=C(/C=C/c1ccc(O)c(O)c1)c1ccc(S(=O)(=O)N2CCCCCC2)cc1	rCAG RNA binder 46.3 | rCAG binder conf 48.0 | dCAG dye counter 26.0
CC(C)(C)NC(=O)C(c1ccnc2ccccc12)n1c(=O)c(-c2ccco2)nc2ccccc21 (stereo not given)	rCAG RNA binder 36 (no result: bovine MsrA act) | rCAG binder conf inactive | dCAG dye counter 15
CCn1c2ccccc2c2cc(C=Nn3c(-c4ccccc4C)n[nH]c3=S)ccc21	rCAG RNA binder 49.0 (no result: bovine MsrA act, MsrA inhibitor, PG9 binder) | rCAG binder conf 56.0 | dCAG dye counter 23.1
CCOC(=O)C1=C(C)N=c2s/c(=C\c3ccc(OCC(=O)O)cc3)c(=O)n2C1c1ccc(Cl)cc1 (stereo not given)	rCAG RNA binder 55 | rCAG binder conf 73 | dCAG dye counter 36
Cc1ccc(/C=C2\SC(=S)N(CCCC(=O)NNC(=O)c3ccccc3O)C2=O)cc1	none
O=C(O)c1ccc(N/N=C/c2ccc(OC(=O)c3ccccc3Cl)cc2)cc1	rCAG RNA binder 80.5 | rCAG binder conf 68.5 | dCAG dye counter 28.1
C=CCN(C)CC#Cc1ccc(OC)cc1	none (no result: bovine MsrA act, MsrA inhibitor, PG9 binder)
CCOc1ccc(-n2c(SC/C=C/c3ccccc3)nnc2-c2cccs2)cc1	none (no result: bovine MsrA act, MsrA inhibitor, PG9 binder)
O=C(CSc1nnc(-c2ccccn2)n1-c1ccc(Cl)cc1)Nc1ccc(S(=O)(=O)Nc2nccs2)cc1	rCAG RNA binder 73.6 (no result: bovine MsrA act, MsrA inhibitor, PG9 binder) | rCAG binder conf 75.4 | dCAG dye counter 39.2
CCCCCC[C@@H](CC)CN(C(=O)Oc1ccccc1)c1ccccc1	none (no result: bovine MsrA act, MsrA inhibitor, PG9 binder)
Cc1noc(C)c1S(=O)(=O)Nc1ccc(C(=O)Nc2ccc(OC(F)(F)F)cc2)cc1	rCAG RNA binder 38.9 | rCAG binder conf inactive | dCAG dye counter 4.7
Cc1c(NC(=O)c2ccccc2NS(=O)(=O)c2ccc(Br)cc2)c(=O)n(-c2ccccc2)n1C	rCAG RNA binder 42 | rCAG binder conf 47 | dCAG dye counter 14
Cc1nc(SCC(=O)NC2CCCC2)c2c(C)c(C)sc2n1	none
CN[C@H]1C[C@H]2c3[nH]c4cccc(-c5ccc6c(c5)OCO6)c4c3CCN2C[C@H]1[C@H](C)O	none (no result: bovine MsrA act, MsrA inhibitor, PG9 binder)
Cc1ccc(N=C2S/C(=C\c3cn(CC(=O)O)c4ccccc34)C(=O)N2C)cc1	rCAG RNA binder 77 | rCAG binder conf 76 | dCAG dye counter 36
Cc1ccc(F)c(S(=O)(=O)NC(=O)C2(C)CCN2C(=O)Cc2ccc(-c3ccccc3)cc2)c1 (stereo not given)	rCAG RNA binder 60.1 | rCAG binder conf 55.1 | dCAG dye counter 18.2
Cc1ccc([C@H]2C(C(=O)O)=CC[C@@H](c3ccc(C)cc3)N2S(=O)(=O)c2ccc(C)cc2)cc1	rCAG RNA binder 76.2 | rCAG binder conf 66.7 | dCAG dye counter 29.6
Cc1csc(NC(=O)CSCC(=O)O)c1-c1nc2ccccc2s1	rCAG RNA binder 43.8 | rCAG binder conf 57.4 | dCAG dye counter 19.0
O=c1c2ccccc2n(Cc2ccco2)n1[C@@H](Cc1ccccc1)Cn1cc(-c2ccc(-c3ccccc3)cc2)nn1	none (no result: bovine MsrA act, MsrA inhibitor, PG9 binder)
CCCCOCCCNC(=O)C[C@@H]1C(=O)N(Cc2ccc(OC)cc2)/C2=C/CCCCC[C@@]21C(=O)OCC	none (no result: bovine MsrA act, MsrA inhibitor, PG9 binder)
C[C@H](O)[C@@H]1CN2CCc3c([nH]c4cccc(-c5ccccc5)c34)[C@@H]2C[C@@H]1N(C)C(=O)Nc1ccccc1	none (no result: bovine MsrA act, MsrA inhibitor, PG9 binder)
COc1ccccc1Nc1nc(-c2ccccc2O)nc2ccccc12	none
C[C@H]1[C@@H](OC(=O)NCc2ccc(Cl)c(Cl)c2)CC[C@@]23CCCN2C(=O)CCC[C@@H]13	none (no result: bovine MsrA act, MsrA inhibitor, rCAG RNA binder, PG9 binder)
COc1cc(C)c(C(=O)Oc2cc(C)c(C(=O)O)c(O)c2C)c(O)c1C	rCAG RNA binder 87 | rCAG binder conf 84 | dCAG dye counter 52
COc1ccc(OC)c(CNc2ccc3c(c2)nc(C)n3C)c1	rCAG RNA binder 43.8 | rCAG binder conf inactive | dCAG dye counter inactive
O=C(CC1SC(=O)N(c2ccccc2)C1=O)Nc1ccc(Cl)cc1 (stereo not given)	rCAG RNA binder 43 | rCAG binder conf inactive | dCAG dye counter 6.6
COc1ccccc1/C=N/NC(=O)CC(=O)NCc1cccnc1	none
CCCc1cc(=O)[nH]c(SCC(=O)Nc2cc(S(=O)(=O)N(CC)c3ccccc3)ccc2Cl)n1	rCAG RNA binder 60 | rCAG binder conf 56 | dCAG dye counter 20
CCN(CC)S(=O)(=O)c1ccc(O)c(NC(=O)c2ccc(N3CCOCC3)c([N+](=O)[O-])c2)c1	rCAG RNA binder 53 | rCAG binder conf 44 | dCAG dye counter 13
Cc1ccc(S(=O)(=O)Nc2ccc3ccccc3c2[N+](=O)[O-])cc1	rCAG RNA binder 61 | rCAG binder conf 52 | dCAG dye counter 18
CC(C)Oc1ccc(C(=O)N/N=C/c2ccc(-c3ccc(S(=O)(=O)Nc4ncccn4)cc3)o2)cc1	rCAG RNA binder 53.7 | rCAG binder conf 64.7 | dCAG dye counter 21.7
O=C(O)c1cccc(NC(=O)c2ccc(COc3ccc(Cl)cc3)cc2)c1	rCAG RNA binder 47 | rCAG binder conf 54 | dCAG dye counter 16
Cc1ccccc1CS(=O)(=O)Cc1ccc(C(=O)Nc2ccc(F)cc2)o1	none (no result: bovine MsrA act, MsrA inhibitor, PG9 binder)
Cn1c(=O)c2c(-c3ccccc3)n(-c3cc(Cl)c([N+](=O)[O-])cc3O)cc2n(C)c1=O	rCAG RNA binder 43 | rCAG binder conf 42 | dCAG dye counter 11
CCCCCC[C@H](CC)CN(C(=O)Oc1ccccc1)c1ccccc1	none (no result: bovine MsrA act, MsrA inhibitor, PG9 binder)
CC(=O)NNc1ccc(C(F)(F)F)cc1[N+](=O)[O-]	none
CCCC(=O)OC12CCCN(C1)/C(=C/c1ccc(Cl)cc1)C2 (stereo not given)	none (no result: bovine MsrA act, MsrA inhibitor, PG9 binder)
OC12CCCCC1C(c1ccc3c(c1)OCO3)N(Cc1cccc(F)c1)CC2 (stereo not given)	none

Bioassay records as filed in PubChem BioAssay.
